Each structure is given as a SMILES string. Screen size: about 39,000 compounds; about 500 (1.3%) were called active. Only a selection was taken, and actives are over-represented in it overall.

This test concerns S. aureus RN4220. Put plainly: growth inhibition call (relative growth <= 0.2). The following applies: 50 µM.
Consider `CN(C)CCCNC(=O)C[C@H]1CC[C@H]2[C@@H](COC[C@@H](O)CN2S(=O)(=O)c2ccc(F)cc2)O1`, for which the growth inhibition call is “inactive”.
To `CN1C(=O)c2cc(NC(=O)C3CCC3)ccc2OC[C@H]2O[C@H](CC(=O)NCCc3ccncc3)CC[C@H]21` belongs “inactive”; to `CC(C)NC(=O)Nc1ccc2c(c1)C(=O)N([C@@H](C)CO)C[C@@H](C)[C@H](CN(C)C(=O)Nc1ccc3c(c1)OCO3)O2`, “inactive”; to `C[C@H](O)C#Cc1cnc2c(c1)C(=O)N([C@H](C)CO)C[C@@H](C)[C@@H](CN(C)Cc1cncnc1)O2`, “inactive”.
For `CN1CCN(c2c(F)cc3c(=O)c(C(=O)O)cn4c3c2SCC4)CC1`, the growth inhibition call is “active”.
The result for `O=C(O)[C@H](O)c1ccccc1` reads “inactive”; that for `C[C@H]1CN([C@@H](C)CO)C(=O)Cc2cc(NS(C)(=O)=O)ccc2O[C@@H]1CN(C)C(=O)Nc1ccc(C(F)(F)F)cc1`, “inactive”; that for `COc1ccc(cc1)CN1CC[C@]2(CC1)CN([C@H](CO)c1[nH]c3cc(ccc3c12)OC)C(=O)Nc1ccc(cc1)F`, “inactive”.
The result for `Clc1ccc(CSC(Cn2ccnc2)c2ccc(Cl)cc2Cl)cc1.O=[N+]([O-])O` (stereo not given) reads “inactive”.
The result for `Cc1ccccc1S(=O)(=O)N1[C@@H]2c3cccc(=O)n3C[C@H]1[C@H](CO)[C@H]2C(=O)N1CCOCC1` reads “inactive”.
As for `COCC(=O)N1C[C@H](C)[C@H](OC)CN(C)C(=O)c2ccc(NC(=O)Nc3cccc(F)c3)cc2OC[C@H]1C`, the growth inhibition call was “inactive”.
To `CC1=C(/C=C/C(C)=C/C=C/C(C)=C/C=C/C=C(C)/C=C/C=C(C)/C=C/C2=C(C)CCCC2(C)C)C(C)(C)CCC1` belongs “inactive”.
With `Cn1nnnc1SCC1=C(C(=O)[O-])N2C(=O)C(NC(=O)C(OC=O)c3ccccc3)C2SC1.[Na+]` (stereo not given), the growth inhibition call was “active”.
With `Cc1nnc(SCC2=C(C(=O)O)N3C(=O)[C@@H](NC(=O)Cn4cnnn4)[C@H]3SC2)s1`, the growth inhibition call is “active”.
As for `O=C(O)[C@@H]1C(=CCO)O[C@H]2CC(=O)N12`, the growth inhibition call was “inactive”.
The result for `Cc1noc(C)c1NC(=O)Nc1ccc2c(c1)C(=O)N([C@@H](C)CO)C[C@@H](C)[C@H](CN(C)Cc1ccc(C(F)(F)F)cc1)OCCCC[C@H](C)O2` reads “inactive”; that for `O=C(NO)c1cn(CC(=O)N2CCC3(CC2)C(=O)NCN3c2ccccc2)nn1`, “inactive”; that for `C[C@H](CO)N1C[C@H](C)[C@@H](CN(C)C(=O)Nc2cccc(C(F)(F)F)c2)OCc2cnnn2CCCC1=O`, “inactive”.
To `COc1ccc(NC(=O)Nc2cccc3c2O[C@H](CN(C)C(=O)Nc2ccc(C(F)(F)F)cc2)[C@@H](C)CN([C@@H](C)CO)C3=O)cc1` belongs “inactive”.
In the case of `Cc1cc(C(=O)Nc2cccc3c2O[C@@H](CN(C)C(=O)Nc2c(C)noc2C)[C@H](C)CN([C@H](C)CO)C3=O)n(C)n1`, the growth inhibition call is “inactive”.
To `CCN(CC)S(=O)(=O)c1ccc(C(=O)O)cc1` belongs “inactive”.
The result for `C[C@@H]1CN([C@H](C)CO)C(=O)c2c(c3ccccc3n2C)-c2ccccc2CO[C@H]1CN(C)S(C)(=O)=O` reads “inactive”; that for `O=c1cc(-c2ccccc2O)oc2cc(O)ccc12`, “inactive”; that for `C[C@H](CO)N1C[C@H](C)[C@H](CN(C)C(=O)Nc2ccc(C(F)(F)F)cc2)Oc2ccc(NC(=O)Cn3cnnn3)cc2CC1=O`, “inactive”.
The result for `CNC(CC(C)C)C(=O)NC1C(=O)NC(CC(N)=O)C(=O)NC2C(=O)NC3C(=O)NC(C(=O)NC(C(=O)O)c4cc(O)cc(O)c4-c4cc3ccc4O)C(O)c3ccc(c(Cl)c3)Oc3cc2cc(c3OC2OC(CO)C(O)C(O)C2OC2CC(C)(N)C(O)C(C)O2)Oc2ccc(cc2Cl)C1O.Cl` (stereo not given) reads “active”.
Turning to `COc1ccccc1CNC(=O)C[C@H]1CC[C@@H]2[C@H](COC[C@H](O)CN2C(=O)Nc2ccc(Cl)cc2)O1`, the growth inhibition call was “inactive”.
Turning to `C[C@H]1CN([C@@H](C)CO)C(=O)c2cccc(NC(=O)Nc3ccccc3)c2O[C@@H]1CN(C)C(=O)Nc1ccc(C(F)(F)F)cc1`, the growth inhibition call is “inactive”.
The result for `O=C(O)CCC(=O)N1CC(=O)Nc2ccccc21` reads “inactive”.
The result for `C[N+](C)(CCOc1ccccc1)Cc1ccccc1.O=C([O-])c1cc2ccccc2cc1O` reads “inactive”.
The result for `O=C(CN1CCNCC1)c1ccc(F)cc1` reads “inactive”; that for `CC(=O)c1ccccc1OC[C@@H](O)CN(CCO)CCO`, “inactive”.
Consider `COc1ccc(C#Cc2ccc3c(c2)[C@@]2(C(=O)N3C(=O)N[C@@H](C)c3ccccc3)[C@H](c3ccc(OCCO)cc3)N3[C@H](c4ccccc4)[C@H](c4ccccc4)OC(=O)[C@H]3[C@@H]2C(=O)O)cc1`, for which the growth inhibition call was “inactive”.
As for `C[C@@H]1CCCCO[C@@H](CN(C)Cc2ccc(C(=O)Nc3ccccc3N)cc2)[C@@H](C)CN([C@H](C)CO)C(=O)c2cc(NC(=O)C3CCCCC3)ccc2O1`, the growth inhibition call is “inactive”.
To `COc1ccc(S(=O)(=O)N(C)C[C@@H]2Oc3cc(C4=CCCC4)ccc3S(=O)(=O)N([C@@H](C)CO)C[C@H]2C)cc1` belongs “inactive”; to `Cc1noc(C)c1S(=O)(=O)Nc1ccc2c(c1)C(=O)N([C@H](C)CO)C[C@H](C)[C@H](CN(C)Cc1ccccc1)OCCCC[C@@H](C)O2`, “inactive”.
For the compound `O=C(C[C@H]1CC[C@@H]2[C@H](COC[C@@H](O)CN2C(=O)Nc2cccc(Cl)c2)O1)NCc1ccccc1F`, the growth inhibition call is “active”.
The result for `O=C(N[C@@H](c1cccnc1)c1ccc2c(c1)OCO2)C1CCN(CCOc2ccc(Cl)cc2Cl)CC1` reads “active”.
To `Oc1c(Cl)cc(Cl)cc1Sc1cc(Cl)cc(Cl)c1O` belongs “inactive”.
To `C[C@@H]1CCCCO[C@@H](CN(C)S(=O)(=O)c2ccc(Cl)cc2)[C@@H](C)CN([C@H](C)CO)C(=O)c2cc(NC(=O)Nc3ccc(C(F)(F)F)cc3)ccc2O1` belongs “inactive”; to `CC(C)C[C@@H]1NC(=O)[C@@H](C(C)C)NC(=O)[C@@H]2CCCN2C(=O)[C@@H](CC(=O)O)NC(=O)[C@@H](Cc2c[nH]c3ccccc23)NC1=O`, “inactive”.
On to `C[C@H]1CN([C@@H](C)CO)C(=O)c2cccc(NS(C)(=O)=O)c2O[C@H]1CN(C)C(=O)Nc1ccc(C(F)(F)F)cc1`, for which the growth inhibition call was “inactive”.
The result for `CCCCc1oc2ccc(NS(C)(=O)=O)cc2c1C(=O)c1ccc(OCCCN(CCCC)CCCC)cc1` reads “active”; that for `NCc1ccccc1CC(=O)NC1C(=O)N2C(C(=O)O)=C(CSc3nnnn3CC(=O)O)CSC12` (stereo not given), “active”.
The result for `O=C(C[C@@H]1CC[C@H]2[C@@H](COC[C@H](O)CN2C(=O)Nc2ccc(C(F)(F)F)cc2)O1)NCCc1ccncc1` reads “active”; that for `COc1ncc(-c2ccc3c(Nc4cc(Oc5cc(F)cc(F)c5)cc(C(=O)O)c4)c(S(=O)(=O)NC4CC4)cnc3c2)c(OC)n1`, “active”.
The result for `C[C@@H]1CN([C@@H](C)CO)C(=O)c2cccc(NC(=O)CCCCCC(=O)Nc3ccccc3N)c2O[C@@H]1CN(C)C(=O)Nc1ccc(F)cc1` reads “inactive”.
Take `COc1ccc(CN(C)C[C@H]2OCCCC[C@@H](C)Oc3ccc(NC(=O)Nc4ccc5c(c4)OCO5)cc3C(=O)N([C@H](C)CO)C[C@H]2C)cc1`: the growth inhibition call was “inactive”.
For `C[C@@H]1CN([C@@H](C)CO)C(=O)Cc2cc(NC(=O)CCN3CCOCC3)ccc2O[C@@H]1CN(C)S(=O)(=O)c1ccc(Cl)cc1`, the growth inhibition call was “inactive”.
To `Cc1noc(C)c1S(=O)(=O)Nc1ccc2c(c1)C(=O)N([C@@H](C)CO)C[C@H](C)[C@@H](CN(C)S(=O)(=O)c1ccc(Cl)cc1)O2` belongs “inactive”; to `Cc1cn2nc([C@@H]3CCCCN3C(=O)c3cc(Cl)ccc3NS(C)(=O)=O)cc2nc1N1CC[C@H](N)C1`, “inactive”.
To `C[C@@H]1CN([C@H](C)CO)C(=O)c2cc(NC(=O)CCC(F)(F)F)ccc2O[C@@H]1CN(C)C(=O)Nc1ccc(C(F)(F)F)cc1` belongs “inactive”; to `O=C(C[C@@H]1CC[C@@H]2[C@H](COC[C@H](O)CN2S(=O)(=O)c2ccccc2)O1)N1CCOCC1`, “inactive”; to `C[C@@H]1CN([C@H](C)CO)C(=O)Cc2cc(NS(=O)(=O)c3cn(C)cn3)ccc2O[C@H]1CN(C)S(C)(=O)=O`, “inactive”.
The result for `COCCCOc1cc(C[C@@H](C[C@H](N)[C@@H](O)C[C@H](C(=O)NCC(C)(C)C(N)=O)C(C)C)C(C)C)ccc1OC` reads “inactive”; that for `CO[C@H]1CN(C)C(=O)c2ccc(NS(C)(=O)=O)cc2OC[C@H](C)N(C(=O)C2CCOCC2)C[C@H]1C`, “inactive”.
Regarding `O=C(N[C@H](c1ccc(F)cc1)c1ccc2ccccc2n1)C1CCN(CCOc2ccc(Cl)cc2)CC1`, the growth inhibition call was “active”.
The result for `C[C@@H]1CN([C@@H](C)CO)C(=O)Cc2cc(NC(=O)CCCN(C)C)ccc2O[C@H]1CN(C)S(C)(=O)=O` reads “inactive”; that for `COc1ccc(NC(=O)N(C)C[C@H]2Oc3c(NC(=O)CCCCCC(=O)Nc4ccccc4N)cccc3C(=O)N([C@H](C)CO)C[C@@H]2C)cc1`, “inactive”.
Turning to `C[C@@H]1CN([C@H](C)CO)C(=O)Cc2cc(NC(=O)Cn3cnnn3)ccc2O[C@@H]1CN(C)S(=O)(=O)c1ccccc1`, the growth inhibition call was “inactive”.
As to `COc1ccc(NC(=O)N(C)C[C@H]2OCCCC[C@H](C)Oc3ccc(NC(=O)c4ccncc4)cc3C(=O)N([C@@H](C)CO)C[C@@H]2C)cc1`, the growth inhibition call was “inactive”.
As to `O=C(CO)N1C[C@H]2C[C@@H]1C[C@@H]2Oc1cccnc1`, the growth inhibition call is “inactive”.
`O=C(C[C@@H]1CC[C@H]2[C@@H](COC[C@H](O)CN2C(=O)Nc2cccc(F)c2)O1)NCCCN1CCOCC1`: the growth inhibition call was “inactive”.
To `C[C@H]1CN([C@@H](C)CO)C(=O)c2cc(C#CCN(C)C)cnc2O[C@@H]1CN(C)C(=O)Nc1cccc(F)c1` belongs “inactive”; to `Cc1noc(C)c1S(=O)(=O)Nc1ccc2c(c1)C(=O)N([C@@H](C)CO)C[C@H](C)[C@H](CN(C)Cc1ccccc1)OCCCC[C@@H](C)O2`, “inactive”; to `Cc1noc(C)c1NC(=O)Nc1ccc2c(c1)CC(=O)N([C@H](C)CO)C[C@H](C)[C@H](CN(C)Cc1ccc(Cl)c(Cl)c1)O2`, “inactive”.
The result for `CNC[C@@H]1OCCCC[C@H](C)Oc2ccc(NC(=O)Nc3ccc(C(F)(F)F)cc3)cc2C(=O)N([C@H](C)CO)C[C@H]1C` reads “active”; that for `C[C@@H]1CCCCO[C@@H](CN(C)C(=O)Nc2ccc(F)cc2)[C@H](C)CN([C@@H](C)CO)C(=O)c2cc(NC(=O)CCC(F)(F)F)ccc2O1`, “inactive”; that for `C[C@H](CO)N1C[C@H](C)[C@@H](CN(C)S(=O)(=O)c2cn(C)cn2)Oc2ccc(NC(=O)NC3CCCCC3)cc2CC1=O`, “inactive”.
The result for `C[C@@H]1CN([C@@H](C)CO)C(=O)c2cc(NC(=O)Nc3ccc(C(F)(F)F)cc3)ccc2O[C@H]1CN(C)Cc1ccc(-c2ccccc2)cc1` reads “inactive”; that for `CO[C@@H]1CN(C)C(=O)c2cc(NC(=O)C3CCOCC3)ccc2OC[C@@H](C)N(C(=O)Nc2ccc(C(F)(F)F)cc2)C[C@H]1C`, “active”.

For the origin of these results see the antibiotic and cytotoxicity screens of Wong et al. (2023).
